# Results filed as inconclusive are left out. Calls of active or inactive are those of the source. How the source made its calls: active means hit-call score of the fitted dose curve at least 0.9, where 1 is the maximum; inconclusive means response in the unintended direction; inactive means score below 0.9.
# Biological target: Luciferin 4-monooxygenase (Photinus pyralis) (UniProt P08659)
# Experiment: CCTE_Simmons_QuantiLum_inhib_2: CCTE's Firefly Luciferase Inhibition Assay, Simmons Lab (AID 2283767);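 on AC50: potency for inhibitors that lower luciferase luminescence relative to DMSO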
# Experimental: CCTE_Simmons_QuantiLum_inhib_2 is a biochemical, single-readout assay that uses purified luciferase enzyme in a cell-free assay.Measurements were taken 0.5 hour after chemical dosing in a 384-well plate.CCTE_Simmons_QuantiLum_inhib_2 is the assay component measured from the CCTE_Simmons_QuantiLum_inhib_2 assay. It is designed to make measurements of enzyme activity, a form of enzyme reporter, as detected with bioluminescence signals by Luciferase-coupled Quantilum levels technology. This is a secondary assay to CCTE_Simmons_AUR_TPO to evaluate nonspecific enzyme inhibition.Data from the assay component CCTE_Simmons_QuantiLum_inhib_2 was analyzed at the endpoint, CCTE_Simmons_QuantiLum_inhib_2, in the positive analysis fitting direction relative to DMSO as the negative control and baseline of activity. Using a type of enzyme reporter, measures of enzyme activity for loss-of-signal activity can be used to understand inhibition of firefly luciferase. This is an assay endpoint to indicate nonspecific protein inhibition for comparison to aeid 1508 for thyroperoxidase inhibition. To generalize the intended target to other relatable targets, this assay endpoint is annotated to the oxidoreductase intended target family, where the subfamily is monooxygenase.
# Quanti-Lum recombinant luciferase (Promega; Madison, Wisconsin) was diluted to 76.9 ng/ml with 200mM potassium phosphate buffer supplemented with 1 mg/ml bovine serum albumin and 65ul (5ng recombinant luciferase) per well was dispensed into opaque, white 384-well plates (Greiner, BioExpress) using an automated liquid handler (BioTek MicroFlo) with a plastic 5 ul tubing cassette. Test compounds were administered using the HDRT as described earlier to achieve a 0.5% final DMSO concentration. Microplates were incubated at 37C in the dark for 30min to mimic the AUR-TPO assay conditions. Luciferase detection reagent (25 ul per well; 9.2 mM dithiothreitol, 75uM Coenzyme A, 147uM dATP, 150uM D-luciferin, 8.9 mM Tricine, 297uM (MgCO3)4.Mg(OH)2.5H20, 742uM MgSO4, 27.8uM EDTA, pH 7.8, final assay concentrations) was then added using a BMG Clariostar plate reader equipped with syringe injectors (BMG LabTech; GmbH). Plates were read using a kinetic luminescence protocol (top read) whereby each well was individually injected with luciferase detection reagent immediately prior to measurement. Three biological replicates of technical singles were run for every chemical concentration tested. A titrated range of LUCINH2 served as a positive control on each plate of the luciferase inhibition screening assay. Test chemicals were administered as a titrated series of 8 concentrations from 5 nM up to 87.5 uM [final] for 30 minutes prior to single endpoint detection. Dimethylsulfoxide [DMSO] was used as the vehicle control. Luciferase Inhibitor I [2-(5-(2-Methoxyphenyl)-1,2,4-oxadiazol-3-yl)pyridine] was used as the positive control and was administered as a titrated series of 8 concentrations from 1 nM up to 100 uM [final].
# Luciferin 4-monooxygenase (Photinus pyralis), sequence (P08659 whole entry, looked up): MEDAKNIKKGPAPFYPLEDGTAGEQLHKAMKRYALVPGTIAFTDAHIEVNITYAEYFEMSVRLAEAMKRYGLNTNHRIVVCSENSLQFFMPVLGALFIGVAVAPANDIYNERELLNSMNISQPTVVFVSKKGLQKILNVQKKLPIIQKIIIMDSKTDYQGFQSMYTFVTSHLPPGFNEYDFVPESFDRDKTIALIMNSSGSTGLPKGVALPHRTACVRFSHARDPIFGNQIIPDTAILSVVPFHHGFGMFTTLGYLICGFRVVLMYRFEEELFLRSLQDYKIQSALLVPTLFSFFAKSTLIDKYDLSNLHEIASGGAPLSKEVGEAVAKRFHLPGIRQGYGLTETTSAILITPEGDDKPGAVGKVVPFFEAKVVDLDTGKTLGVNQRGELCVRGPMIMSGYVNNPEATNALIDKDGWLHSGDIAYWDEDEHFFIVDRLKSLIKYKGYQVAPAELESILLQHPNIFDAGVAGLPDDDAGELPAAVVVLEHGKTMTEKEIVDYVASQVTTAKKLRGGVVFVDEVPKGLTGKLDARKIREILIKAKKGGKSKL
Compound,outcome,AC50
Nc1ncn[nH]1,inactive,–
N#CS,inactive,–
O=C(CCl)Nc1ccccc1,inactive,–
O=C(CBr)c1ccc(O)cc1,inactive,–
O=c1[nH]c(=O)n(Cl)c(=O)n1Cl,inactive,–
COc1ccccc1N,inactive,–
CCOP(=S)(OCC)O/N=C(\C#N)c1ccccc1,–,70 µM (active)
O=C(NC(=O)c1c(F)cccc1F)Nc1ccc(Cl)cc1,inactive,–
CCOP(=S)(OCC)SCS(=O)(=O)C(C)(C)C,inactive,–
CN(N=O)C(N)=O,inactive,–
CCOc1ccc(N)cc1,inactive,–
CC(C)(C)c1ccccc1O,inactive,–
O=S1(=O)OC(c2cc(Br)c(O)c(Br)c2)(c2cc(Br)c(O)c(Br)c2)c2ccccc21,–,32.1 µM (active)
CN(C)C(=S)S,inactive,–
O=C1c2ccccc2C(=O)C1C(=O)C(c1ccccc1)c1ccc(Cl)cc1 (stereo not drawn),inactive,–
CCCCCCCCCCCCc1cccc(S(=O)(=O)O)c1,inactive,–
COC(=O)Nc1cccc(OC(=O)Nc2cccc(C)c2)c1,–,9.99 µM (active)
N#CCC#N,inactive,–
CCCCCCCCCCCCOS(=O)(=O)O,inactive,–
CCCSP(=S)(OCC)Oc1ccc(SC)cc1 (stereo not drawn),inactive,–
O=C(O)C1(c2ccc3c(c2)OC[C@H](Cc2ccc(-c4ccccc4)cc2)[C@H]3O)CCCC1,–,85.2 µM (active)
COc1ccc(N)cc1,inactive,–
Nc1ccc(N)cc1,–,13.9 µM (active)

# Reference: PubChem BioAssay (EPA / NIEHS)
